Source: PubChem BioAssay (NCATS)
Inconclusive results are not listed. Entries that show only a call come without a potency. The source made the active and inactive calls. Calls come from the whole dose curve; as a rule, active = well fitted cell-killing curve with a large enough effect; inconclusive = small, poorly fitted or top-dose-only effect, or effect the other way; inactive = no such curve, though single readings can be large or run the other way.
Potency is the fitted concentration of half-maximal effect.

Test: Quantitative High-Throughput drug screen in 47 multiple myeloma cell lines against the NCATS MIPE library collection: XG6_PLB cell viability assay (AID 1919865); note: nearly all actives have a fitted effect of over 40% in size
Conditions: XG6 myeloma viability, CellTiter-Glo ATP luminescence, 48 h; series mostly up to 45.8 µM
Excerpt: PI: Beverly A. Mock Ph.D.
Laboratory of Cancer Biology and Genetics,
Center for Cancer Research, National Cancer Institute,
National Institute of Health, Bethesda, Maryland
Drug resistance and disease progression are common in multiple myeloma (MM) patients, underscoring the need for new therapeutic combinations. […] We hypothesized that effective combinations would reduce MYC expression and enhance p16 activity. […] These preclinical data identify potentially useful drug combinations for evaluation in drug-resistant MM and reveal potential mechanisms of combined drug sensitivity.
Described herein is the primary MIPE qHTS used to cherrypick compounds. Validated compounds were then further tested for potential synergistic activiy.
[1] Peat TJ, Gaikwad SM, Dubois W, Gyabaah-Kessie N, Zhang S, Gorjifard S, Phyo Z, Andres M, Hughitt VK, Simpson RM, Miller MA, Girvin AT, Taylor A, Williams D, D'Antonio N, Zhang Y, Rajagopalan A, Flietner E, Wilson K, Zhang X, Shinn P, Klumpp-Thomas C, McKnight C, Itkin Z, Chen L, Kazandijian D, Zhang J, Michalowski AM, Simmons JK, Keats J, Thomas CJ, Mock BA. Drug combinations identified by high-throughput screening promote cell cycle transition and upregulate Smad pathways in myeloma. Cancer Lett. 2023 Aug 1;568:216284. doi: 10.1016/j.canlet.2023.216284. Epub 2023 Jun 24. PMID: 37356470; PMCID: PMC10408729.
SEQUENCE No. (e.g., 1, 2, 3, etc.); […] (e.g., Cells, Incubation, Reagent, etc.); VALUE and DESCRIPTION.
1; Cells; 5 uL; white, solid bottom 1536-well Greiner assay plate.
2; Compounds; 23 nL; Kalypsis pin tool (Wako USA) equipped with a 1536-well pin head to transfer to the assay plates.
3; Incubation; 48 hours; 37C incubation.
4; Reagent;5uL; CellTiter Glo (Promega).
5; Detector; 425V; Luminescence; Viewlux PerkinElmer.
NOTES (numbers refer to Sequence numbers above)
1. The cell-based screening methods employed in this study were like those previously published. Briefly, the corresponding myeloma cell lines were screened in 1,536-well plates with 500 cells, 5-uL per well for inhibition of cell viability (assessed by measuring ATP levels with CellTiterGlo).
2. NCATS MIPE 4.0 library of approved and investigational drugs were added using the Kalypsis pin tool. Wells treated with DMSO only for 100% viability and media only for 0% viability were used as controls.
3. The assay plates were covered and incubated for 48 hours in a 37C, 5% CO2 incubator with controlled humidity.
4. After 48 hours, CellTilter-GloTM luminescent substrate mix (Promega) reagent was added to the assay plate and plates we incubated for 5 min at room temperature.
5. Signal was measured as median relative luminescence units on a ViewLux (PerkinElmer) multiplate reader.
[1] Heske CM, Davis MI, Baumgart JT, Wilson K, Gormally MV, Chen L, Zhang X, Ceribelli M, Duveau DY, Guha R, Ferrer M, Arnaldez FI, Ji J, Tran HL, Zhang Y, Mendoza A, Helman LJ, Thomas CJ. Matrix Screen Identifies Synergistic Combination of PARP Inhibitors and Nicotinamide Phosphoribosyltransferase (NAMPT) Inhibitors in Ewing Sarcoma. Clin Cancer Res. 2017 Dec 1;23(23):7301-7311. doi: 10.1158/1078-0432.CCR-17-1121. Epub 2017 Sep 12. PMID: 28899971; PMCID: PMC6636827.
With Cc1nnc(NS(=O)(=O)c2ccc(N)cc2)s1 the Potency was 1.87 µM (active).
In the case of CCN(CC)CC#CCOC(=O)C(O)(c1ccccc1)C1CCCCC1 (stereo not given), the Potency is reported as “inactive”.
With NC(=O)c1ccc2[nH]ccc2c1 the Potency was “inactive”.
In the case of O=C(O)CSCC(=O)NC1CCSC1=O (stereo not given), the Potency is reported as “inactive”.
In the case of CS(=O)(=O)c1ccc([C@@H](O)[C@@H](CO)NC(=O)C(Cl)Cl)cc1, the Potency is reported as 18.7 µM (active).
For CCCOc1ccc(C(=O)OCCN(CC)CC)cc1N, the Potency was “inactive”.
For COc1nc(N)nc2c1ncn2[C@@H]1O[C@H](CO)[C@@H](O)[C@@H]1O, the Potency was “inactive”.
In the case of Cc1cccc(N(C)C(=S)Oc2ccc3ccccc3c2)c1, the Potency is reported as “inactive”.
In the case of COC(c1ccccc1)(c1ccccc1)[C@H](Oc1nc(C)cc(C)n1)C(=O)O, the Potency is reported as “inactive”.
With N=C(N)c1ccc(OCCCCCOc2ccc(C(=N)N)cc2)cc1 the Potency was 16.6 µM (active).
In the case of CN1CCCC(n2nc(Cc3ccc(Cl)cc3)c3ccccc3c2=O)CC1 (stereo not given), the Potency is reported as 1.05 µM (active).
With NNC(=O)c1ccncc1 the Potency was “inactive”.
For CCOC(=O)[C@H](CCc1ccccc1)N[C@H]1CS[C@H](c2cccs2)CN(CC(=O)O)C1=O, the Potency was 2.35 µM (active).
For CCCCc1oc2ccc(NS(C)(=O)=O)cc2c1C(=O)c1ccc(OCCCN(CCCC)CCCC)cc1, the Potency was 8.33 µM (active).
For CC(C)(C#N)c1cc(Cn2cncn2)cc(C(C)(C)C#N)c1, the Potency was “inactive”.
For CCN1CCCC1CNC(=O)c1cc(S(N)(=O)=O)ccc1OC (stereo not given), the Potency was “inactive”.
In the case of CC1=C(C(=O)O)N2C(=O)[C@@H](NC(=O)C(N)c3ccccc3)[C@H]2SC1 (stereo not given in full), the Potency is reported as “inactive”.
For CNS(=O)(=O)Cc1ccc2[nH]cc(CCN(C)C)c2c1, the Potency was “inactive”.
With Cc1ccnc2c1NC(=O)c1cccnc1N2C1CC1 the Potency was 23.5 µM (active).
In the case of COc1ncnc(NS(=O)(=O)c2ccc(N)cc2)c1OC, the Potency is reported as “inactive”.
For O=S(=O)(c1cccc2cnccc12)N1CCCNCC1, the Potency was 20.9 µM (active).
For S=P(N1CC1)(N1CC1)N1CC1, the Potency was 23.5 µM (active).
For NS(=O)(=O)c1cc2c(cc1Cl)NC(C(Cl)Cl)NS2(=O)=O (stereo not given), the Potency was “inactive”.
With Nc1[nH]c(=O)ncc1F the Potency was 26.4 µM (active).
For O=S(=O)(O)CCS, the Potency was “inactive”.
In the case of CCCc1cc(C(N)=S)ccn1, the Potency is reported as “inactive”.
For COc1ccc2c(c1)c(CC(=O)OCC(=O)O)c(C)n2C(=O)c1ccc(Cl)cc1, the Potency was “inactive”.
For C[C@@H](NCCCc1cccc(C(F)(F)F)c1)c1cccc2ccccc12, the Potency was “inactive”.
With COc1ccc2cc3[n+](cc2c1OC)CCc1cc2c(cc1-3)OCO2 the Potency was 16.6 µM (active).
With NC(=O)c1cccnc1 the Potency was 16.6 µM (active).
In the case of CCc1c2c(nc3ccc(OC(=O)N4CCC(N5CCCCC5)CC4)cc13)-c1cc3c(c(=O)n1C2)COC(=O)[C@]3(O)CC, the Potency is reported as 0.418 µM (active).
With NC(=O)N1c2ccccc2CC(=O)c2ccccc21 the Potency was “inactive”.
In the case of CC(=O)[C@H]1CC[C@H]2[C@@H]3CC=C4C[C@@H](O)CC[C@]4(C)[C@H]3CC[C@]12C, the Potency is reported as “inactive”.
In the case of CC(C)(C)NC(=O)[C@H]1CC[C@H]2[C@@H]3CC[C@H]4NC(=O)C=C[C@]4(C)[C@H]3CC[C@]12C, the Potency is reported as 0.132 µM (active).
With O=C(O)c1cn(C2CC2)c2cc(N3CCNCC3)c(F)cc2c1=O the Potency was “inactive”.
In the case of C[C@@H]1C[C@H]2[C@@H]3CCC4=CC(=O)C=C[C@]4(C)[C@@]3(Cl)[C@@H](O)C[C@]2(C)[C@@]1(OC(=O)c1ccco1)C(=O)CCl, the Potency is reported as 1.66 µM (active).
With N[C@@H](Cc1ccc(O)c(O)c1)C(=O)O the Potency was “inactive”.
For COC(=O)Nc1nc2ccc(S(=O)c3ccccc3)cc2[nH]1 (stereo not given), the Potency was 9.35 µM (active).
With O=P(O)(O)C(O)(Cc1cccnc1)P(=O)(O)O the Potency was “inactive”.
In the case of CC1=CC(=O)c2ccccc2C1=O, the Potency is reported as 14.8 µM (active).
